# This is one part of a sample in which the strongest signals are shown more often than they occur.
# System: Neu5Ac(a2-3)Gal(b1-4)Glc
# Assay: glycan array binding signal (z-score within array); higher = stronger binding
# Details: glycan notation: IUPAC condensed, linker removed
# Outline: (§1)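 Negative Z-scores can be read as non-binding. The Z-score is calculated within each array and then averaged across arrays of one protein sequence at different concentrations or buffers and across linkers. Arrays, 3228 in all, were curated from the Consortium for Functional Glycomics database and kept only where the protein sequence was available.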
row,Substance,glycan array binding signal (z-score)
1,"SiiE (Salmonella typhimurium), A0A0H3NVH0",2.39
2,Actinohivin (Actinomycete K97),0.053
3,"MIC3-MAR1b (Eimeria tenella), B6VCV4",-0.453

# System: Neu5Ac(a2-3)Gal(b1-4)[Fuc(a1-3)]GlcNAc(b1-6)[Neu5Ac(a2-3)Gal(b1-3)]GalNAc
# Assay: as above
# Details: glycan notation: IUPAC condensed, linker removed
# Outline: as §1
row,Substance,glycan array binding signal (z-score)
1,Epa22,0.118
2,Actinohivin (Actinomycete K97),-0.02
3,AgI/II Vhelical-GFP (Streptococcus mutans),-0.178

# System: Neu5Ac(a2-6)Gal(b1-3)GlcNAc(b1-3)[Gal(b1-4)GlcNAc(b1-6)]Gal(b1-4)Glc
# Assay: as above
# Details: glycan notation: IUPAC condensed, linker removed
# Outline: as §1
row,Substance,glycan array binding signal (z-score)
1,Epa22,-0.487
2,"SpGH101 (Streptococcus pneumoniae), Q8DR60",-0.168
3,"Wza (Escherichia coli), P0A930",0.652

# Reference: the supplement of paper PMC8728848
